Experimental data from PubChem BioAssay (Tox21).
Inconclusive results are not listed. Unmarked numbers belong to inactive results. Active and inactive are the calls of the source. Calls follow the shape of the dose curve; as a rule, active = well fitted inhibition curve with a large enough effect in the repeat runs; inconclusive = weak or mixed curves; inactive = flat fitted curve, though single readings scatter.
% is scaled to controls: 0 for no effect and ±100 for the full control effect; potency is read from the fitted curve at half-maximal effect.

The molecules below were run against Luciferin 4-monooxygenase (Photinus pyralis) (UniProt P08659) (assay: qHTS assay to identify small molecule inhibitors of firefly luciferase (AID 1224835; also: nearly all actives have a fitted effect of over 25% in size)). Settings: purified P. pyralis luciferase, luminescence inhibition; series mostly up to 115 µM; activity change, negative = inhibition: at the top concentration.
Sequence of Luciferin 4-monooxygenase (Photinus pyralis) (P08659 whole entry, looked up): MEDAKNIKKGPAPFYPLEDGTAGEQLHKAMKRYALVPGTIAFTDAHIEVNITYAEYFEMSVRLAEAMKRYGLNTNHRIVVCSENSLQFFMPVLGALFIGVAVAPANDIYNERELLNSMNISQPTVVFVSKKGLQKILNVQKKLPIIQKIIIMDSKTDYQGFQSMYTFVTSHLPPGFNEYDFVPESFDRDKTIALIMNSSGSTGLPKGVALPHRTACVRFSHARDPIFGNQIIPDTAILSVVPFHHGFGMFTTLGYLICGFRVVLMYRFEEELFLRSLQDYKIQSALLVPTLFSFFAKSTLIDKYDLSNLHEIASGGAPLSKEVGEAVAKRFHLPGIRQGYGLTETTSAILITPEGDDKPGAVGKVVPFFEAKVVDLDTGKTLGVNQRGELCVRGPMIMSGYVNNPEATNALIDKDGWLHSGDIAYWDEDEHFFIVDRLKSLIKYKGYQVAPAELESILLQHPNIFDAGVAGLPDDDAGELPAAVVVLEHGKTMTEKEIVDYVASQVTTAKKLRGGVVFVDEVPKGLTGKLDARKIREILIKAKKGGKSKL
Text: U.S. Tox21 Program National Center for Advancing Translational Sciences [NCATS] NIH Chemical Genomics Center [NCGC] U.S. Environmental Protection Agency [EPA] National Institutes of Environmental Health Sciences [NIEHS] National Toxicology Program [NTP] U.S. Food and Drug Administration [FDA] Tox21 Assay Overview: Firefly (Photinus pyralis) luciferase is one of the most commonly used transcriptional reporters. Firefly luciferase reporter-gene assays are generally considered one of the most sensitive assay types (Wood, 1995; Wood, 1998). However, it was initially observed, in 1991, by Thompson et al., that compounds that resemble the substrates of firefly luciferase (FLuc) can act as competitive inhibitors of the enzyme, and that these compounds, upon interaction with luciferase in the cell, can actually stabilize the protein and increase its half-life. Previous profiling work by other groups to determine the prevalence of compounds that affect FLuc enzymatic activity (PubChem AID 411) identified that ~3% of the MLSMR library (then at ~72K) inhibited FLuc. […] Thus the Tox21 10K library is profiled for activity against FLuc using a biochemical assay of purified FLuc and KM concentrations of FLuc substrates (D-luciferin and ATP).
These assay plates were then treated with 23nL of compound or DMSO using a Kalypsys pin tool, which allows for delivery of a 6-point interplate titration of each compound to the assay plate (quantitative HTS.) 1 uL of firefly luciferase mix (containing 50 mM Tris acetate, pH 7.6, 0.04 uM P. pyralis luciferase, 0.01% Tween, 0.05% BSA and dH2O) was then delivered by FRD to each well. Luciferase activity was then measured using a ViewLux CCD imager.
With `CN(C)CCCNCCC#N` the “activity change, negative = inhibition” value was -0.226%. With `c1ccc(CNc2ncnc3nc[nH]c23)cc1` the “activity change, negative = inhibition” value was -2.81%. For `O=C(O)c1ccc(OCCN2CCCCC2)cc1`, the “activity change, negative = inhibition” value was 0.25% [at 52.9 µM]. In the case of `NC(=O)C1(N2CCCCC2)CCN(CCCC(=O)c2ccc(F)cc2)CC1`, the “activity change, negative = inhibition” value is reported as -0.395% [at 52.9 µM]. With `CCOC(=O)CC(CC(=O)OCC)(OC(C)=O)C(=O)OCC` the “activity change, negative = inhibition” value was -5.75%. With `O=C(O)c1c(Cl)ccc(Cl)c1Cl` the “activity change, negative = inhibition” value was 0.142%. With `CCCCCCCCCCCCCC(=O)OC` the “activity change, negative = inhibition” value was 0.636%. With `CC(C)C(=O)c1ccccc1` the “activity change, negative = inhibition” value was 4.2%. For `CC(=O)OCC(=O)[C@@]1(O)[C@H](OC(C)=O)C[C@H]2[C@@H]3CCC4=CC(=O)C=C[C@]4(C)[C@@]3(F)[C@@H](O)C[C@@]21C`, the “activity change, negative = inhibition” value was 1.22% [at 52.9 µM]. `C=CCOCC(CO)(COCC=C)COCC=C` was tested, and the “activity change, negative = inhibition” value was -0.454% [at 52.9 µM]. `CCCCCCCCC(=O)OCC` was tested, and the “activity change, negative = inhibition” value was -0.333%. `CCCCCCCCCCC` was tested, and the “activity change, negative = inhibition” value was 3.24%. In the case of `O=C(O)c1ccccc1C(=O)OCc1ccccc1`, the Potency is reported as 39.9 µM (active). For `N#CCCOCCOCCC#N`, the “activity change, negative = inhibition” value was -3.15%. For `CCC(=O)c1ccc(O)cc1`, the “activity change, negative = inhibition” value was -1.83% [at 52.9 µM]. For `O=C1OC(=O)c2ccccc21`, the “activity change, negative = inhibition” value was 2.12%. For `OC(CCN1CCCCC1)(c1ccccc1)c1ccccc1`, the “activity change, negative = inhibition” value was -0.0195% [at 52.9 µM]. In the case of `F[Si-2](F)(F)(F)(F)F`, the “activity change, negative = inhibition” value is reported as 5.83%. For `C=CCOCC(O)CCl` (stereo not given), the “activity change, negative = inhibition” value was -2.31%. In the case of `C[CH2][Ge]([Cl])([CH2]C)[CH2]C`, the “activity change, negative = inhibition” value is reported as -1.86%. In the case of `FC(F)(F)/C(=N\OCC1OCCO1)c1ccc(Cl)cc1`, the “activity change, negative = inhibition” value is reported as 3.05%. `CNC(=O)NC` was tested, and the “activity change, negative = inhibition” value was 6.08%. For `CCC(C)(CCC(C)C)C(=O)[O-].CCC(C)(CCC(C)C)C(=O)[O-].[Zn+2]` (stereo not given), the Potency was 25.2 µM (active). For `C[Si]1(C)N[Si](C)(C)N[Si](C)(C)N1`, the “activity change, negative = inhibition” value was -0.183%. For `COC(=O)CCC(=O)O`, the “activity change, negative = inhibition” value was 2.37%. In the case of `C=C(C)C(=O)OCCCCCCOC(=O)C(=C)C`, the “activity change, negative = inhibition” value is reported as -8.58%. `CO[Si](CCCS)(OC)OC` was tested, and the “activity change, negative = inhibition” value was 3.54%. With `CC(C)COC(=O)CCCCC(=O)OCC(C)C` the “activity change, negative = inhibition” value was 1.83%. For `CC(=O)Nc1ccc(C)cc1`, the “activity change, negative = inhibition” value was 0.299%. `CCCCCCCCCCCCOC(C)=O` was tested, and the “activity change, negative = inhibition” value was -0.0161%. With `C1CCN2C[C@@H]3C[C@@H](CN4CCCC[C@@H]34)[C@H]2C1` the “activity change, negative = inhibition” value was -0.29% [at 52.9 µM]. For `O=C1CC[C@H](C(=O)N2CCCCC2)N1`, the “activity change, negative = inhibition” value was 4.23% [at 52.9 µM]. In the case of `CCOC(=O)CC#N`, the “activity change, negative = inhibition” value is reported as 2.56%. For `CC(=O)N(CC(O)CO)c1c(I)c(C(=O)NCC(O)CO)c(I)c(C(=O)NCC(O)CO)c1I` (stereo not given), the “activity change, negative = inhibition” value was 5.06% [at 52.9 µM]. With `O=CN1CCOCC1` the “activity change, negative = inhibition” value was 1.03%. `COC(/C=C(\C)CCC=C(C)C)OC` was tested, and the “activity change, negative = inhibition” value was -5.85%. `C[C@H]1O[C@H](O[C@H]2[C@H](O)[C@@H](O)[C@@H](O[C@H]3[C@H](O)[C@@H](O)[C@H](O)O[C@@H]3CO)O[C@@H]2CO)[C@H](O)[C@@H](O)[C@@H]1N[C@H]1C=C(CO)[C@@H](O)[C@H](O)[C@H]1O` was tested, and the “activity change, negative = inhibition” value was 1.92% [at 52.9 µM]. In the case of `O=C(O)C(=O)Nc1cccc(-c2nn[nH]n2)c1`, the “activity change, negative = inhibition” value is reported as 2.15% [at 52.9 µM]. `COCCOCCOCCOC` was tested, and the “activity change, negative = inhibition” value was 9.49%. `Cc1nc2n(c(=O)c1CCN1CCC(C(=O)c3ccc(F)cc3)CC1)CCS2` was tested, and the “activity change, negative = inhibition” value was -1.48% [at 52.9 µM].
